Test results taken from PubChem BioAssay (EPA / NIEHS).
Calls of active or inactive are those of the source. The calls were made as follows: active = hit-call score of the fitted dose curve at least 0.9, where 1 is the maximum; inactive = score below 0.9.

Legend:
[1] = ATG_GLI_CIS: Attagene CIS-FACTORIAL HepG2 Assay for human Zinc Finger Protein GLI1 (AID 2282945); conditions: HepG2, Attagene cis-factorial reporter mRNA, GLI element; actives raise or lower the signal
Procedure, shortened: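 HepG2 cells transiently transfected with cis-promoter multiplexed reporter units report endogenous transcription factor activity. After 24 h chemical exposure, reporter mRNA was quantified by RT-PCR, 6-FAM labelling, HpaI digestion and capillary electrophoresis, with bidirectional fitting against DMSO.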

[2] = molecular target: Bile acid receptor (Homo sapiens) (UniProt Q96RI1); assay: ATG_IR1_CIS: Attagene CIS-FACTORIAL HepG2 Assay for human Nuclear Receptor Subfamily 1 Group H Member 4 (NR1H4), IR1 submotif (AID 2282946); conditions: IR1 reporter transcription, actives raise or lower the signal
Procedure, shortened: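 Transient MRTU transfection, HepG2; 24 h dosing; RNA → RT-PCR → 6-FAM primer extension → HpaI digest → capillary electrophoresis fluorescence. Gain/loss of signal fitted relative to DMSO.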

[3] = ATG_GRE_CIS: Attagene CIS-FACTORIAL HepG2 Assay for human Glucocorticoid Response Elements (GRE) (AID 2282947); conditions: HepG2 GRE cis-reporter, Attagene multiplex mRNA; actives raise or lower the signal
Procedure, shortened: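 HepG2 cells transiently transfected with multiple cis-promoter reporter units measure endogenous TF activity; 24 h compound exposure. Reporter mRNA quantified by RT-PCR, FAM labelling, HpaI digestion and capillary electrophoresis; bidirectional fit vs DMSO baseline.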

[4] = ATG_ISRE_CIS: Attagene CIS-FACTORIAL HepG2 Assay for human Interferon Regulatory Factor 1 (IRF1) binding to an Interferon-Stimulated Response Element (ISRE) (AID 2282948); conditions: HepG2 ISRE cis-reporter (Attagene), mRNA transcription readout; actives raise or lower the signal
Procedure, shortened: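 HepG2 cells transiently transfected with multiplexed cis-promoter reporter units; after 24 h compound exposure, reporter mRNA quantified by RT-PCR, FAM labelling, HpaI digestion and capillary electrophoresis. Bidirectional fit versus DMSO baseline.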

[5] = ATG_M_32_CIS: Attagene CIS-FACTORIAL HepG2 Assay for M32 Transcription Factor (Internal Marker) (AID 2282949); conditions: HepG2 Attagene cis-factorial M32 reporter, mRNA; actives raise or lower the signal;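 also: background control marker of the multiplexed CIS panel rather than a real target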
Procedure, shortened: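 Internal background marker read-out: RT-PCR/capillary electrophoresis fluorescence of reporter transcripts from transiently transfected HepG2 cells after 24 h chemical exposure. Activity fitted bidirectionally relative to DMSO negative control.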

[6] = ATG_M_06_CIS: Attagene CIS-FACTORIAL HepG2 Assay for M06 Transcription Factor (Internal Marker) (AID 2282950); conditions: HepG2 Attagene CIS-FACTORIAL M06 internal marker reporter; actives raise or lower the signal
Procedure, shortened: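 Serves as a background control readout. Transfected HepG2 exposed to compounds for 24 h, then reporter transcripts quantified by fluorescent RT-PCR and capillary electrophoresis. Both directions fitted against DMSO baseline.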

[7] = molecular target: Hypoxia-inducible factor 1-alpha (Homo sapiens) (UniProt Q16665); assay: ATG_HIF1a_CIS: Attagene CIS-FACTORIAL HepG2 Assay for human Hypoxia Inducible Factor 1 (HIF1A) (AID 2282951); conditions: HepG2 Attagene cis-factorial HIF1a reporter transcription; actives raise or lower the signal
Procedure, shortened: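 HepG2 cells transiently transfected with multiplexed cis-promoter reporter units; reporter mRNA read 24 h after dosing by RT-PCR, 6-FAM primer-extension labelling, HpaI digestion and capillary electrophoresis. Bidirectional fit versus DMSO baseline.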

[8] = molecular target: Hepatocyte nuclear factor 6 (Homo sapiens) (UniProt Q9UBC0); assay: ATG_HNF6_CIS: Attagene CIS-FACTORIAL HepG2 Assay for human Hepatocyte Nuclear Factor 6 (HNF6) (AID 2282952); conditions: HepG2 Attagene cis-factorial HNF6 reporter transcription; actives raise or lower the signal
Procedure, shortened: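 HepG2 cells transiently transfected with cis-element-driven multiplexed reporter units measuring endogenous transcription factor activity. After 24 h exposure, reporter mRNA quantified by RT-PCR, FAM-labelled fragments and capillary electrophoresis; bidirectional fitting versus DMSO.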

[9] = molecular target: Heat shock factor protein 1 (Homo sapiens) (UniProt Q00613); assay: ATG_HSE_CIS: Attagene CIS-FACTORIAL HepG2 Assay for human Heat Shock Transcription Factor 1 (HSE) (AID 2282953); conditions: HepG2 HSE cis-reporter, Attagene RNA transcription; actives raise or lower the signal
Procedure, shortened: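 Endogenous transcription factor activity in transiently transfected HepG2, read as reporter mRNA by RT-PCR with fluorescent capillary electrophoresis after 24 h. Gain or loss of signal fitted versus DMSO baseline.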

[10] = ATG_MRE_CIS: Attagene CIS-FACTORIAL HepG2 Assay for human Metal Responsive Element (MRE) (AID 2282954); conditions: HepG2 MRE cis-reporter transcription, Attagene multiplex; actives raise or lower the signal
Procedure, shortened: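 HepG2 cells transiently transfected with multiple cis-element reporter units measure endogenous MTF1-driven transcription. After 24 h compound exposure, reporter mRNA is quantified by RT-PCR with 6-FAM labelling, HpaI digestion and capillary electrophoresis; bidirectional fits versus DMSO.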

[11] = ATG_PBREM_CIS: Attagene CIS-FACTORIAL HepG2 Assay for human Phenobarbital-responsive Enhancer Module (PBREM) (AID 2282955); conditions: HepG2 PBREM cis-reporter, Attagene multiplexed transcription; actives raise or lower the signal
Procedure, shortened: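 HepG2 cells transiently transfected with multiple cis-regulated reporter transcription units; endogenous factor activity at the PBREM element measured as reporter mRNA 24 h after dosing, via RT-PCR and capillary electrophoresis of fluorescent fragments; bidirectional fitting versus DMSO.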

[12] = molecular target: Paired box protein Pax-6 (Homo sapiens) (UniProt P26367); assay: ATG_Pax6_CIS: Attagene CIS-FACTORIAL HepG2 Assay for human Paired Box 6 (PAX6) (AID 2282956); conditions: HepG2 CIS-FACTORIAL PAX6 reporter transcription, RNA readout; actives raise or lower the signal
Procedure, shortened: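 HepG2 cells transiently transfected with multiplexed cis-promoter reporter units (endogenous TF activity) were dosed for 24 h. Reporter mRNA was quantified by RT-PCR, 6-FAM labeling, HpaI digestion and capillary electrophoresis; bidirectional fitting versus DMSO baseline.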

[13] = ATG_PXRE_CIS: Attagene CIS-FACTORIAL HepG2 Assay for human Pregnane X Receptor Element (PXRE) (AID 2282957); conditions: HepG2 Attagene CIS-FACTORIAL PXRE reporter, mRNA; actives raise or lower the signal
Procedure, shortened: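 HepG2 cells transiently transfected with cis-element-driven multiplexed reporter units; after 24 h chemical exposure, reporter mRNA measured by RT-PCR, 6-FAM labelling, HpaI digestion and capillary electrophoresis. Bidirectional fitting relative to DMSO.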

[14] = ATG_PPRE_CIS: Attagene CIS-FACTORIAL HepG2 Assay for human Peroxisome Proliferator-activated Response Element (PPRE) (AID 2282958); conditions: HepG2 PPRE cis-element reporter, Attagene transcription factor profiling; actives raise or lower the signal
Procedure, shortened: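 HepG2 cells transiently transfected with multiplexed cis-element reporter units measure endogenous transcription factor activity. After 24 h compound exposure, reporter mRNA is quantified by RT-PCR, 6-FAM labeling, HpaI digestion and capillary electrophoresis; bidirectional fits are made against DMSO baseline.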

[15] = ATG_RORE_CIS: Attagene CIS-FACTORIAL HepG2 Assay for human RAR-related Orphan Receptor Element (RORE) (AID 2282959); conditions: HepG2 Attagene cis-factorial RORE reporter, mRNA; actives raise or lower the signal
Procedure, shortened: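 HepG2 cells transiently transfected with multiple cis-element reporter transcription units, exposed to chemical for 24 h. Reporter mRNA quantified by RT-PCR, 6-FAM primer-extension labeling, HpaI digestion and capillary electrophoresis; bidirectional fit versus DMSO baseline.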

[16] = ATG_Sox_CIS: Attagene CIS-FACTORIAL HepG2 Assay for human SRY-box transcription factor (SOX) (AID 2282960); conditions: HepG2 Attagene cis-factorial SOX reporter, mRNA; actives raise or lower the signal
Procedure, shortened: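 HepG2 cells transiently transfected with cis-element-driven multiple reporter transcription units, dosed 24 h; reporter mRNA measured by RT-PCR, FAM labelling, HpaI digestion and capillary electrophoresis. Bidirectional fit versus DMSO baseline.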

[17] = molecular target: Transcription factor Sp1 (Homo sapiens) (UniProt P08047); assay: ATG_Sp1_CIS: Attagene CIS-FACTORIAL HepG2 Assay for human Specificity Protein 1 (Sp1) (AID 2282961); conditions: HepG2 Sp1 cis-reporter transcription, actives raise or lower the signal
Procedure, shortened: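 HepG2 cells transiently transfected with multiple reporter transcription units driven by cis-regulatory elements; Sp1-responsive reporter mRNA measured 24 h after dosing by RT-PCR and capillary electrophoresis fluorescence, fitted bidirectionally against DMSO baseline.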

[18] = ATG_SREBP_CIS: Attagene CIS-FACTORIAL HepG2 Assay for human Sterol Regulatory Element Binding (SREBP) (AID 2282962); conditions: HepG2 Attagene cis-factorial SREBP reporter, mRNA; actives raise or lower the signal
Procedure, shortened: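 HepG2 cells transiently transfected with multiplexed cis-element reporter units report endogenous transcription factor activity. After 24 h of chemical exposure, reporter mRNA was quantified by RT-PCR, 6-FAM labelling, HpaI digestion and capillary electrophoresis; bidirectional fits used DMSO as baseline.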

[19] = molecular target: Signal transducer and activator of transcription 3 (Homo sapiens) (UniProt P40763); assay: ATG_STAT3_CIS: Attagene CIS-FACTORIAL HepG2 Assay for human Signal Transducer and Activator of Transcription 3 (STAT3) (AID 2282963); conditions: HepG2, Attagene cis-factorial STAT3 reporter transcription; actives raise or lower the signal
Procedure, shortened: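 HepG2 cells transiently transfected with cis-element-driven multiple reporter transcription units; after 24 h chemical exposure, reporter mRNA measured by RT-PCR, 6-FAM primer-extension labelling, HpaI digestion and capillary electrophoresis. Bidirectional fitting versus DMSO baseline.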

[20] = ATG_TA_CIS: Attagene CIS-FACTORIAL HepG2 Assay for human TA Basal Promoter (AID 2282964); conditions: HepG2 Attagene CIS-factorial TA basal promoter reporter; actives raise or lower the signal
Procedure, shortened: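 Background-control readout: TA basal promoter reporter mRNA, fitted in both directions relative to DMSO. Measured by RT-PCR and capillary electrophoresis 24 hours after treating HepG2 human liver cells transiently carrying multiplexed cis-regulated reporter constructs.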

Measured: AC50

Sequence of Transcription factor Sp1 (Homo sapiens) (P08047 whole entry, looked up): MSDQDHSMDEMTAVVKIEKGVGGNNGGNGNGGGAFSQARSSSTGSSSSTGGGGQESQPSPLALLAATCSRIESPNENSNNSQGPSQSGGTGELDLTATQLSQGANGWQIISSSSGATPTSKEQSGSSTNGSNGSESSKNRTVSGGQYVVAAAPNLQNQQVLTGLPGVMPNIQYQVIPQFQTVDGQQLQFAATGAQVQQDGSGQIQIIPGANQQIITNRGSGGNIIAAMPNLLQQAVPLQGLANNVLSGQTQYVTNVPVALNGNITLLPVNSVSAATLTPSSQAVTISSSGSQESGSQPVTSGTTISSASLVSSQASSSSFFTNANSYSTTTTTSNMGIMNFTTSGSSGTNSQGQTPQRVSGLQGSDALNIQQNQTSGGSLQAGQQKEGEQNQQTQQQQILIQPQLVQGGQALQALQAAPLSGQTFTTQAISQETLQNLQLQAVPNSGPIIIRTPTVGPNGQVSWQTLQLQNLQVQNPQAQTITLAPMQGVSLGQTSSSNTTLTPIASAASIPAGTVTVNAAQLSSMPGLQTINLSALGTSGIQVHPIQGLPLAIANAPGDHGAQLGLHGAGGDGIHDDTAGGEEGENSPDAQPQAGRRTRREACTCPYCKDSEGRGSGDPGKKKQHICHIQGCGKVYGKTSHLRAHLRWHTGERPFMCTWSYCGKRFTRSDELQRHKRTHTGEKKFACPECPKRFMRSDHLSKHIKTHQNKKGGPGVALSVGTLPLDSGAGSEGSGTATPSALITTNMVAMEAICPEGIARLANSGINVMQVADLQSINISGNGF
Sequence of Hepatocyte nuclear factor 6 (Homo sapiens) (Q9UBC0 whole entry, looked up, the tested form may be a part): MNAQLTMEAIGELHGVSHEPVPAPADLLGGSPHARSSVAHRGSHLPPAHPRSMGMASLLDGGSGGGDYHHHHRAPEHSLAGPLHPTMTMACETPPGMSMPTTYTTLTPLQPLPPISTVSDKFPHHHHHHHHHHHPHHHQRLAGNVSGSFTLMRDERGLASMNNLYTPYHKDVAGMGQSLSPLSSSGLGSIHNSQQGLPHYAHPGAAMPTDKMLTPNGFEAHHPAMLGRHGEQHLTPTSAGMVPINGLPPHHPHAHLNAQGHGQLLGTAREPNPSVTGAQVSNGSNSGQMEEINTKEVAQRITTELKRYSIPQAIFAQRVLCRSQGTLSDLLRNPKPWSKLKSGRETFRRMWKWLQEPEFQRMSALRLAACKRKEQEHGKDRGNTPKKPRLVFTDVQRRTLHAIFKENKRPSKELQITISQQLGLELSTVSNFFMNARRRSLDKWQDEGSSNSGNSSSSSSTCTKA
Sequence of Heat shock factor protein 1 (Homo sapiens) (Q00613 whole entry, looked up): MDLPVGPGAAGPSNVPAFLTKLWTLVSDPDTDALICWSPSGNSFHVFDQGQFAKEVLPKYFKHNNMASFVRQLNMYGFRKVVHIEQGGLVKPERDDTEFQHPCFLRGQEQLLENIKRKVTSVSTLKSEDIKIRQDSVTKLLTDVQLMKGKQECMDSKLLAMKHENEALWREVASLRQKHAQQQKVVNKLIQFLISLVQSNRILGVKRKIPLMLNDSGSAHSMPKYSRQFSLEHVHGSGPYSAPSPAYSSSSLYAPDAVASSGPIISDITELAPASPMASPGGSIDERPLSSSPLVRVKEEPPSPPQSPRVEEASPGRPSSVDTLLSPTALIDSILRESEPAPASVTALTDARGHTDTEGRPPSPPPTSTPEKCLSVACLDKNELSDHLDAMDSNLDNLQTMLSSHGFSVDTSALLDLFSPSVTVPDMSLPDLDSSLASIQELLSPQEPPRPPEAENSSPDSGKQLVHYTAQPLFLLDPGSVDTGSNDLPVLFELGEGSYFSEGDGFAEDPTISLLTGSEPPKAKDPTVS
Sequence of Bile acid receptor (Homo sapiens) (Q96RI1 whole entry, looked up): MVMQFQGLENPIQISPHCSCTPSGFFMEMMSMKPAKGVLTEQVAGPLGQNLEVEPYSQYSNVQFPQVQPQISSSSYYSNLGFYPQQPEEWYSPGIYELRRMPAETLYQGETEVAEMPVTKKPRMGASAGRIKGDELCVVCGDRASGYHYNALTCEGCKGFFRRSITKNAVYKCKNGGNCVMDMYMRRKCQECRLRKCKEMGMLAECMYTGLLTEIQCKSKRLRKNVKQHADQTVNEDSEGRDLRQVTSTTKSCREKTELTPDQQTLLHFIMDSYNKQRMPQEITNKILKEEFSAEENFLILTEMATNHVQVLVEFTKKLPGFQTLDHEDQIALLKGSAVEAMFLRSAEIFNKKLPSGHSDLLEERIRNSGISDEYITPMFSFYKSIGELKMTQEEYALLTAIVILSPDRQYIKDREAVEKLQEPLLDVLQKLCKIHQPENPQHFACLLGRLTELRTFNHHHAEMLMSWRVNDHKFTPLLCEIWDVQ
Sequence of Hypoxia-inducible factor 1-alpha (Homo sapiens) (Q16665 whole entry, looked up): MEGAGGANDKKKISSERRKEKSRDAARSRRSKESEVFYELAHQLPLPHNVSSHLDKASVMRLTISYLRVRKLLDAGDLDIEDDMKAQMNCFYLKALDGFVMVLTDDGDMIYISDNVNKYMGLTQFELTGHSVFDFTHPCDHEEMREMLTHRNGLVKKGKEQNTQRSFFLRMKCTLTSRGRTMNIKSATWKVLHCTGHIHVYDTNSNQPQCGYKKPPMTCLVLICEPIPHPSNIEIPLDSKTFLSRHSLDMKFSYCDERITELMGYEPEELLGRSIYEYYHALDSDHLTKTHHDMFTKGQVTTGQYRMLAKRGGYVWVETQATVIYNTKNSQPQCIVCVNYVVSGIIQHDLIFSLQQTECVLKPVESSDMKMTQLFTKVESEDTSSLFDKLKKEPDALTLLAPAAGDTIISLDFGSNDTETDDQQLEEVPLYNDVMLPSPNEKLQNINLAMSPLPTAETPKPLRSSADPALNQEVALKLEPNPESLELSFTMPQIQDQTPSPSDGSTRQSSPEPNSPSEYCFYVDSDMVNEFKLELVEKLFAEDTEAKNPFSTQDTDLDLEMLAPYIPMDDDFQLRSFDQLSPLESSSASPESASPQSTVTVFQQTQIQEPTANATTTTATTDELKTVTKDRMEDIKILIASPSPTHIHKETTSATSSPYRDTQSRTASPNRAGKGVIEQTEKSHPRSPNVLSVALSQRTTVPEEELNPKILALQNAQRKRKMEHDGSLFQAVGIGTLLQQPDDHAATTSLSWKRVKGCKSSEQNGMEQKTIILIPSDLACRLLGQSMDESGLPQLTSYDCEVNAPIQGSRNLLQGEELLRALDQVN
Sequence of Paired box protein Pax-6 (Homo sapiens) (P26367 whole entry, looked up): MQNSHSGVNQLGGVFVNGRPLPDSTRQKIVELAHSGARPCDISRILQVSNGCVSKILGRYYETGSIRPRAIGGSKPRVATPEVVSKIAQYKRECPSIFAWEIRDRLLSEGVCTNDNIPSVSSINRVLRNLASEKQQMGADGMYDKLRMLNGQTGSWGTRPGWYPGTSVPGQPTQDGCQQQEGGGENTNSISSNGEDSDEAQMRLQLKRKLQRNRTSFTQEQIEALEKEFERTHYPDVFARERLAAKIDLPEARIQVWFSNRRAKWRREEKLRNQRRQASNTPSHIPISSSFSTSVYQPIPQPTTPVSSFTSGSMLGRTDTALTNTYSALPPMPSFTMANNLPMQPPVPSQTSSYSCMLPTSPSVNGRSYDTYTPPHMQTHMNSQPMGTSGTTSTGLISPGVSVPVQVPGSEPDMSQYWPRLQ
Sequence of Signal transducer and activator of transcription 3 (Homo sapiens) (P40763 whole entry, looked up): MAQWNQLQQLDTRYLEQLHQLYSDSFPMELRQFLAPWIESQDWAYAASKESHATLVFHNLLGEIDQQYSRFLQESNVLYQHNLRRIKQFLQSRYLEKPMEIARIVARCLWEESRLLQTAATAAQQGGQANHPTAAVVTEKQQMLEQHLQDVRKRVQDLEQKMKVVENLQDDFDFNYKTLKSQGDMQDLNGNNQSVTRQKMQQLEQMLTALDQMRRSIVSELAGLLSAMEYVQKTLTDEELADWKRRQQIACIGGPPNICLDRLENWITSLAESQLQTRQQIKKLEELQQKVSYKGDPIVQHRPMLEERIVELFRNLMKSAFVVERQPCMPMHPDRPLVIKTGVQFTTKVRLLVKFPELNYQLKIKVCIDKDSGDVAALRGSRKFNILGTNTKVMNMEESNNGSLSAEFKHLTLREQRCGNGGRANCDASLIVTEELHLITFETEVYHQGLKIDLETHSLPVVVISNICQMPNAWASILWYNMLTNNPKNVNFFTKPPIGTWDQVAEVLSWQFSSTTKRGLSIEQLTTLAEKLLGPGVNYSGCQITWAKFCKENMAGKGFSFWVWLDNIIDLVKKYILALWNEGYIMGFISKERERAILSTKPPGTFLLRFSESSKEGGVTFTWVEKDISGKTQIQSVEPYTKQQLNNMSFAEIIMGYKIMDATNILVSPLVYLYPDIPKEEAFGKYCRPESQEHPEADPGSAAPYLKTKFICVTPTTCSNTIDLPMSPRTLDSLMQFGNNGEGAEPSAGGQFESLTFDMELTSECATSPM

O=C(Cl)C(F)(F)C(F)(F)C(F)(F)C(=O)Cl
inactive: all assays above

O=C(O)[C@H](O)[C@@H](O)C(=O)O
not listed: [7] | [14]
inactive: all other assays above

C[C@@H](Oc1ccc(CNC(=O)c2cccnc2Oc2ccc3c(c2)OCO3)c(F)c1)C(=O)O
inactive: all assays above

FC(F)(F)C(F)(F)C(F)(F)C(F)(F)C(F)(F)C(F)(F)I
inactive: all assays above

NC(=O)N(O)[C@@H]1COc2cc(OCc3ccccc3)ccc21
inactive: all assays above

FC(F)(F)COC(OCC(F)(F)F)OCC(F)(F)F
inactive: all assays above

CCN(CC)C(=S)SSC(=S)N(CC)CC
inactive: [3] | [5] | [6] | [14] | [15] | [19] | [20]
active: [1] 153 µM | [2] 67.8 µM | [4] 81.3 µM | [9] 111 µM | [10] 148 µM | [11] 166 µM | [12] 137 µM | [13] 161 µM | [16] 100 µM | [17] 150 µM | [18] 157 µM

CCCOc1ccc(S(=O)(=O)N2CCN(CC)CC2)cc1-c1nc2c(CC)n(Cc3ccccn3)nc2c(=O)[nH]1
active: [2] 100 µM | [4] 70 µM | [7] 19.8 µM | [10] 34.8 µM | [11] 2.66 µM | [12] 40.2 µM | [13] 1.18 µM | [15] 2.63 µM | [18] 27.5 µM
inactive: all other assays above

O=C(O)c1cccc(C(=O)O)c1
not listed: [11]
inactive: all other assays above

CCCCCOC(C)=O
inactive: all assays above

O=S(=O)(O)c1ccc(N=Nc2c(O)ccc3cc(S(=O)(=O)O)ccc23)cc1
not listed: [14]
inactive: all other assays above

Nc1ccn([C@@H]2O[C@H](CO)[C@@H](O)[C@@H]2O)c(=O)n1
inactive: all assays above

Cc1nc(-c2ccccn2)ncc1C(=O)Nn1cc(C)c2cc(F)ccc21
active: [7] 48 µM | [13] 4.24 µM
inactive: all other assays above
